The source made the active and inactive calls.
Experiments:
[1] = compound effects on lung adenocarcinoma cell viability – A549, calcein-AM fluorescence, 48 h, basal, profiling panel (AID 1162); settings: higher = more signal
[2] = compound effects on differentiated 3T3-L1 adipocyte viability – cell-based, 3T3-L1 adipocytes, calcein-AM fluorescence, 48 h, basal, profiling panel (AID 1163); settings: 3T3-L1 adipocytes viability, higher = more signal
[3] = compound effects on hepatocellular carcinoma cell viability – HepG2, calcein-AM fluorescence, 48 h, basal, profiling panel (AID 1164); settings: higher = more signal
[4] = compound effects on multiple myeloma cell viability – MM1S, calcein-AM fluorescence, 48 h, basal, profiling panel (AID 1165); settings: higher = more signal;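 note: viability of MM1S multiple myeloma cells under basal unstimulated conditions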
[5] = calcein-AM signal in unstimulated myeloma cells – cell-based, calcein-AM fluorescence, 48 h, PK04 Diversity Set, profiling panel (AID 1166); settings: RPMI8226 myeloma viability, higher = more signal;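 note: cells grown under basal conditions without added stimulus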
[6] = JC-1 mitochondrial signal, unstimulated HepG2 cells – cell-based, JC-1 fluorescence, 24 h, 100 nL compound, profiling panel (AID 1167); settings: HepG2 mitochondrial potential, higher = more signal
[7] = JC-1 mitochondrial signal, unstimulated adipocytes – cell-based, JC-1 fluorescence, 3T3-L1 adipocytes, 24 h, 100 nL compound, profiling panel (AID 1168); settings: JC-1 mitochondrial fluorescence, higher = more signal, called active from +8 up or from −8 down
[8] = JC-1 mitochondrial signal, unstimulated myeloma cells – cell-based, JC-1 fluorescence, RPMI8226, 24 h, 100 nL compound, profiling panel (AID 1169); settings: JC-1 mitochondrial potential fluorescence, higher = more signal
[9] = JC-1 mitochondrial signal, unstimulated MM1S myeloma – cell-based, JC-1 fluorescence, 24 h, 100 nL compound, profiling panel (AID 1170); settings: MM1S mitochondrial potential, higher = more signal
[10] = resazurin metabolic signal in A549 cells – cell-based, resazurin fluorescence, 24 h, PK04 Diversity Set, profiling panel (AID 1171); settings: A549 viability, higher = more signal, called active from +8 up or from −8 down
Note: test concentration not given here.

Row | Compound | z-score [1] | z-score [2] | z-score [3] | z-score [4] | z-score [5] | z-score [6] | z-score [7] | z-score [8] | z-score [9] | z-score [10]
1 | COC(=O)[C@@]1(Cc2ccc(F)cc2)[C@H]2c3cc(C(=O)N(C)C)n(Cc4ccccc4)c3C[C@H]2CN1C(=O)c1ccccc1 | -0.799 | -0.184 | -0.344 | -0.812 | -0.997 | 0.746 | -0.85 (inactive) | -0.28 | -0.529 | -0.631 (inactive)
2 | COC(=O)[C@@]1(Cc2ccc(OC)cc2)[C@H]2c3cc(C(=O)N4CCCC4)n(Cc4ccc(C)c(F)c4F)c3C[C@H]2CN1C(=O)c1ccccc1 | 0.842 | 0.0891 | 0.682 | -1.59 | -2.66 | 3.41 | -0.411 (inactive) | -0.735 | -1.51 | -0.268 (inactive)
3 | C=C[C@H](CO)NS(=O)(=O)c1ccc(Br)cc1 | 1.52 | 0.131 | 1.34 | -0.328 | -0.451 | 0.63 | 0.489 (inactive) | 0.3 | 0.525 | 0.204 (inactive)
4 | CC(C)NC(=O)[C@@H]1c2ccccc2C(=O)N(C2Cc3ccccc3C2)[C@H]1c1ccc(CO)cc1 | 1.54 | -0.27 | 1.22 | 0.543 | 0.982 | 3.83 | 0.976 (inactive) | 0.459 | -0.096 | 1.81 (inactive)
5 | COC(=O)C(CC#Cc1ccc2c(c1)[C@]1(C(=O)N2)[C@H](C(=O)Nc2nc3ccccc3s2)[C@H]2C(=O)O[C@H](c3ccccc3)[C@H](c3ccccc3)N2[C@@H]1c1ccc(O)cc1)C(=O)OC | 0.567 | 0.823 | 1.49 | -1.15 | -3.43 | -2.74 | -0.383 (inactive) | -1.31 | -0.561 | 0.502 (inactive)
6 | C=C[C@H](OC)[C@@H](OC(=O)Nc1ccc(OC)cc1)c1ccc(O)c(F)c1 | -0.766 | -0.501 | -0.322 | -2.06 | -2.88 | -2.39 | 0.313 (inactive) | -0.538 | -0.933 | -0.596 (inactive)
7 | CCCCCN1CC=CC23O[C@@H]4/C=C\CCC(C)OC(=O)C4[C@H]2C(=O)N(C(C)CO)[C@@H]3C1=O (stereo not given in full) | 0.342 | 0.287 | 0.356 | 0.508 | 0.311 | 0.558 | -0.00375 (inactive) | 0.724 | -0.759 | 1.02 (inactive)
8 | CC(C)[Si]1(C(C)C)O[C@@H](c2ccccc2)c2cc(-c3ccc(-c4ccc(Cl)c(Cl)c4)o3)nc(-c3ccccc3)c21 | 0.272 | -0.277 | 0.428 | -2.62 | -3.09 | -1.87 | -1.06 (inactive) | -0.395 | -0.582 | 0.613 (inactive)
9 | C[N+](C)(C)CCCCNC(=O)[C@@H]1C[C@@H]2C(=O)N[C@@H](Cc3ccccc3)C(=O)N2[C@@H]1c1cccc(OCCO)c1 | 1.49 | -0.764 | 0.215 | 0.367 | 0.0971 | 1.58 | 0.924 (inactive) | 0.219 | -0.493 | -0.337 (inactive)
10 | CN(C)CCCC[C@@H]1NC(=O)[C@H]2C[C@@H](C(=O)NCCCCCCN)[C@@H](c3ccc(O)cc3)N2C1=O | 0.168 | 0.526 | -0.0064 | -0.314 | 0.226 | -0.878 | 0.862 (inactive) | -0.128 | 0.119 | 0.286 (inactive)
11 | [N-]=[N+]=Nc1ccccc1[C@@H]1OC(c2ccc(OCCCO)cc2)=N[C@]1(Cc1ccccc1)C(=O)N1CCOCC1 | -0.539 | -1.63 | -0.404 | -3 | -4.17 | 0.593 | 2.15 (inactive) | -1.21 | -1.09 | -1.56 (inactive)
12 | CC(C)C(CO)N1C(=O)[C@@H]2C3C(=O)OCCC/C=C\[C@H]3OC23C=CCN(CCN2CCOCC2)C(=O)[C@@H]13 (stereo not given in full) | 1.12 | -0.453 | -0.66 | 0.171 | -0.378 | -0.936 | -0.173 (inactive) | -0.759 | -0.359 | -0.702 (inactive)
13 | O=C1C2C=CC(C(O)CCc3ccccc3)N(Nc3ccccc3F)C2C(=O)N1c1ccccc1 (stereo not given) | -0.804 | 0.255 | -0.31 | 0.596 | -1.46 | -0.257 | 0.377 (inactive) | -0.448 | -0.515 | 0.387 (inactive)
14 | CC(=O)NCCCC[C@@H]1NC(=O)[C@@H]2C[C@H](C(=O)NCCCCCNC(=O)CS)[C@H](c3cccc(OCCO)c3)N2C1=O | 0.189 | 0.767 | -0.884 | 0.28 | 0.403 | -1.12 | -0.843 (inactive) | 0.436 | -0.892 | 0.131 (inactive)
15 | COCC(=C=CC[C@@H](O)c1cccc(OCCO)c1)C[C@@H](O)c1ccccn1 | 0.492 | -0.0288 | -0.112 | 0.265 | -0.51 | 0.00274 | 0.613 (inactive) | 0.00702 | -0.0149 | 0.391 (inactive)
16 | C=CCC(OC(C)=O)[C@@H]1[C@@H](N(Cc2ccc(-c3ccccc3)cc2)C(=O)Cc2ccc(OC)cc2)c2cc(OCCCO)ccc2N1C(=O)Cc1ccc2ccccc2c1 (stereo not given in full) | 0.247 | 0.358 | 0.71 | -0.391 | -0.252 | 1.25 | -1.73 (inactive) | 0.158 | 0.338 | -0.599 (inactive)
17 | CC(C)C[C@@H]1NC(=O)[C@H](C(C)C)NC(=O)[C@@]23C(=O)N[C@@H](Cc4ccccc4)C2[C@H](C)[C@@]2(C)O[C@H]2C3/C=C/CC/C=C/CNC1=O (stereo not given in full) | -0.642 | 1.39 | -0.504 | -0.359 | -0.789 | -0.0491 | -0.321 (inactive) | 0.0651 | 1.72 | 0.612 (inactive)
18 | O=C(NCCO)C1=C[C@H](Oc2ccccc2I)[C@@H](O)[C@H](N(Cc2ccco2)C(=O)Cc2ccccc2)C1 | -0.22 | 1.31 | -0.902 | 0.426 | -1.94 | -0.217 | -0.166 (inactive) | -0.084 | 0.559 | -1.35 (inactive)
19 | C[N+](C)(C)CCCCCCNC(=O)[C@@H]1C[C@@H]2C(=O)N[C@@H](Cc3ccccc3)C(=O)N2[C@@H]1c1cccc(OCCO)c1 | 0.741 | 0.0098 | 0.417 | 0.653 | 0.925 | -0.432 | 0.543 (inactive) | -0.267 | -0.544 | 0.898 (inactive)
20 | CCOC(=O)[C@H]1C/C=C/C[C@H](C(=O)OCC)C(=O)O[C@H]2[C@@H](OC)O[C@H](CO)[C@@H](OC(=O)c3c(OC)cccc3OC)[C@@H]2OC1=O | -4.24 | 0.125 | -4.96 | -3.3 | -4.09 | -3.48 | 0.154 (inactive) | -0.999 | -1.96 | -4.38 (inactive)
21 | COc1cc(Br)cc(C(O)C2C=CC3C(=O)N(C)C(=O)C3N2N2CCCCC2)c1OC (stereo not given) | -1.12 | -0.456 | -0.315 | -1.68 | -0.18 | -1.05 | -0.535 (inactive) | 0.672 | -0.129 | -0.318 (inactive)
22 | CC[C@@H]1C=C(C(=O)O)[C@H](c2ccc(Br)cc2)N1S(=O)(=O)c1ccc(C)cc1 | -0.646 | -0.506 | -0.586 | -0.314 | -1.13 | -0.131 | -0.258 (inactive) | -0.0108 | -0.82 | -0.472 (inactive)
23 | C=C(C)[C@@H]1CC=C(C(O)C2C=CC3C(=O)N(C)C(=O)C3N2Nc2ccccc2)CC1 (stereo not given in full) | -0.889 | -1.16 | -0.651 | -1.36 | 0.0835 | -0.9 | 4.5 (inactive) | -0.334 | -0.0333 | 0.392 (inactive)
24 | COc1ccc([Si](C)(C)[C@@H]2[C@@H](CCO)O[C@]3(C(=O)N(Cc4ccc(N(C=O)c5ccccc5)cc4)c4ccccc43)[C@H]2C)cc1 | -0.844 | -0.193 | -3.46 | -1.94 | -3.9 | -0.164 | 0.21 (inactive) | -0.95 | -1.26 | -2.71 (inactive)
25 | COC(=O)C(CC#Cc1ccc2c(c1)[C@]1(C(=O)N2)[C@H](c2ccc(OCCO)cc2)N2[C@H](c3ccccc3)[C@H](c3ccccc3)OC(=O)[C@H]2[C@@H]1C(=O)N1CCc2cc(OC)c(OC)cc2C1)C(=O)OC | 0.442 | 1.16 | 0.578 | -0.952 | -0.578 | -0.156 | -0.0627 (inactive) | -0.929 | -1.11 | 0.161 (inactive)
26 | CC1CC/C=C\[C@H]2OC34C=CCN(C(C)(C)C)C(=O)[C@H]3N(C(C)CO)C(=O)[C@@H]4C2C(=O)O1 (stereo not given in full) | 0.593 | -0.691 | 0.292 | 0.771 | -0.192 | -0.0168 | -0.43 (inactive) | -0.164 | -0.726 | -0.388 (inactive)
27 | C=CCN1C(=O)[C@@]2(Cc3ccccc31)N=C(c1ccc(OCCCO)cc1)O[C@H]2c1ccccc1 | -0.914 | -0.107 | -1.38 | -3.23 | -2.16 | -0.927 | 0.133 (inactive) | -0.942 | -1.29 | -1.99 (inactive)
28 | COCCOC(=O)N1C(=O)[C@@]2(c3cc(C#Cc4ccc(OC)cc4)ccc31)[C@H](c1ccc(O)cc1)N1[C@H](c3ccccc3)[C@H](c3ccccc3)OC(=O)[C@H]1[C@@H]2C(=O)N1CCc2cc(OC)c(OC)cc2C1 | -0.548 | 1.22 | -0.486 | -0.0636 | -0.063 | 0.793 | 2.76 (inactive) | 0.188 | 0.108 | 0.776 (inactive)
